“And” between values parts separate entries of the source, which are not always exact repeats. Equal values may be shown once. In all, about 5,500 compounds went through this assay and about 2,000 (36%) were called active. Another 18% or so got no clear call; they are omitted. Cut-off read from the data, not from the text of the source: active = normalized growth mostly below about 0.91 (no sharp cut-off); inconclusive = no clear call, values can overlap the other calls; inactive = mostly above about 0.92. Some of the results follow.
Test: chemical genetic growth profiling, strain panel (AID 1159580);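 note: tested at 20 µM; growth read once vehicle control cultures reached saturation at 30 °C; 1 = growth at the plate median or of vehicle wells; lower values mean less growth of the strain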
Conditions: S. cerevisiae deletion strains, growth OD

Measured: normalized growth

O=C(O)C1CCCNC1 (stereo not given)
inactive: locus YAL013W, strain DEP1, stronger effect = lower value 1 | locus YAL021C, strain ccr4, stronger effect = lower value 1.01 | locus YAL026C, strain drs2, stronger effect = lower value 1.02 | locus YAL030W, strain snc1, stronger effect = lower value 1.02 | locus YAL040C, strain CLN3, stronger effect = lower value 1 | locus YBL061C, strain skt5, stronger effect = lower value 1.02 | locus YBR009C, strain hhf1, stronger effect = lower value 1.01 | locus YBR021W, strain FUR4, stronger effect = lower value 0.999 | locus YBR023C, strain chs3, stronger effect = lower value 1.01 | locus YBR171W, strain sec66, stronger effect = lower value 1.03 | locus YBR229C, strain ROT2, stronger effect = lower value 1.01 | locus YBR231C, strain swc5, stronger effect = lower value 1.01 | locus YBR279W, strain paf1, stronger effect = lower value 1.01 | locus YCL011C, strain gbp2, stronger effect = lower value 1.01 | locus YCL016C, strain dcc1, stronger effect = lower value 1.01 | locus YCL029C, strain bik1, stronger effect = lower value 1.04 | locus YCL061C, strain MRC1 (second series), stronger effect = lower value 1 | locus YCL061C, strain MRC1, stronger effect = lower value 1.02 | locus YCL069W, strain vba3, stronger effect = lower value 1.02 | locus YCR088W, strain abp1, stronger effect = lower value 1.02 | locus YDL005C, strain med2, stronger effect = lower value 1.02 | locus YDL035C, strain GPR1, stronger effect = lower value 1.01 | locus YDL040C, strain nat1, stronger effect = lower value 1.02 | locus YDL074C, strain BRE1, stronger effect = lower value 1.03 | locus YDL101C, strain DUN1, stronger effect = lower value 1.01 | locus YDL134C, strain PPH21, stronger effect = lower value 1.01 | locus YDL185W, strain tfp1, stronger effect = lower value 1.01 | locus YDL192W, strain arf1, stronger effect = lower value 1.03 | locus YDR001C, strain nth1, stronger effect = lower value 1.02 | locus YDR069C, strain doa4, stronger effect = lower value 1.02 | locus YDR101C, strain arx1, stronger effect = lower value 1.02 | locus YDR137W, strain rgp1, stronger effect = lower value 1.02 | locus YDR150W, strain NUM1, stronger effect = lower value 1.01 | locus YDR159W, strain sac3, stronger effect = lower value 1.02 | locus YDR162C, strain NBP2, stronger effect = lower value 1.01 | locus YDR195W, strain ref2 0.991 | locus YDR297W, strain sur2, stronger effect = lower value 1.02 | locus YDR318W, strain mcm21, stronger effect = lower value 1.03 | locus YDR334W, strain swr1, stronger effect = lower value 1.02 | locus YDR335W, strain msn5, stronger effect = lower value 1.02 | locus YDR388W, stronger effect = lower value 1.02 | locus YDR392W, strain spt3, stronger effect = lower value 1.03 | locus YDR502C, strain sam2, stronger effect = lower value 1.01 | locus YEL003W, strain gim4, stronger effect = lower value 1.03 | locus YEL037C, strain rad23, stronger effect = lower value 1.02 | locus YEL061C, strain CIN8 (second series), stronger effect = lower value 1.02 | locus YEL061C, strain CIN8, stronger effect = lower value 1.01 | locus YER002W, strain NOP16, stronger effect = lower value 1.02 | locus YER015W, strain faa2, stronger effect = lower value 1.02 | locus YER016W, strain bim1, stronger effect = lower value 1.01 | locus YER110C, stronger effect = lower value 1.02 | locus YER111C, strain swi4, stronger effect = lower value 1.02 | locus YER155C, strain BEM2 (second series), stronger effect = lower value 1.02 | locus YER155C, strain BEM2, stronger effect = lower value 1 | locus YER167W, strain BCK2, stronger effect = lower value 1.02 | locus YFR010W, strain ubp6, stronger effect = lower value 1.02 | locus YGL078C, strain dbp3, stronger effect = lower value 1.02 | locus YGL086W, strain mad1, stronger effect = lower value 0.999 | locus YGL167C, strain pmr1, stronger effect = lower value 1.01 | locus YGL173C, strain kem1, stronger effect = lower value 1.02 | locus YGL227W, strain vid30, stronger effect = lower value 1.02 | locus YGL240W, strain doc1, stronger effect = lower value 1.02 | locus YGL248W, strain PDE1, stronger effect = lower value 1.01 | locus YGL253W, strain hxk2, stronger effect = lower value 1.02 | locus YGR078C, strain PAC10, stronger effect = lower value 1.02 and 1.01 | locus YGR135W, strain pre9, stronger effect = lower value 1.03 | locus YGR229C, strain SMI1, stronger effect = lower value 0.999 | locus YGR252W, strain gcn5, stronger effect = lower value 1.01 | locus YHR013C, strain ard1, stronger effect = lower value 1.04 | locus YHR027C, strain rpn1, stronger effect = lower value 1.01 | locus YHR030C, strain SLT2, stronger effect = lower value 1 and 0.996 | locus YHR079C, strain IRE1 (second series), stronger effect = lower value 1.02 | locus YHR079C, strain IRE1, stronger effect = lower value 1.01 | locus YHR094C, strain hxt1, stronger effect = lower value 1.02 | locus YHR129C, strain ARP1, stronger effect = lower value 1.01 | locus YHR142W, strain chs7, stronger effect = lower value 1.01 | locus YHR200W, strain rpn10, stronger effect = lower value 1.01 | locus YIL066C, strain RNR3, stronger effect = lower value 1.01 | locus YIL073C, strain SPO22, stronger effect = lower value 1.1 | locus YIL125W, strain kgd1, stronger effect = lower value 1.02 | locus YIR030C, strain dcg1, stronger effect = lower value 1.03 | locus YJL092W, strain hpr5, stronger effect = lower value 1.02 | locus YJL095W, strain BCK1 (second series), stronger effect = lower value 1.02 | locus YJL095W, strain BCK1, stronger effect = lower value 1.04 and 1 | locus YJL115W, strain asf1, stronger effect = lower value 1.01 | locus YJL129C, strain trk1, stronger effect = lower value 1.04 | locus YJL134W, strain LCB3, stronger effect = lower value 1.01 | locus YJL154C, strain vps35, stronger effect = lower value 1.03 | locus YJL164C, strain tpk1, stronger effect = lower value 1.01 | locus YJL166W, strain qcr8, stronger effect = lower value 1.01 | locus YJL168C, strain set2, stronger effect = lower value 1.02 | locus YJL187C, strain SWE1 (second series), stronger effect = lower value 1.02 | locus YJL187C, strain SWE1, stronger effect = lower value 1.01 | locus YJR043C, strain POL32, stronger effect = lower value 1.01 | locus YJR066W, strain TOR1, stronger effect = lower value 0.923
